Results from PubChem BioAssay AID493167 (Broad Institute, 2011).
Active and inactive are the calls of the source.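 How the source made its calls: active means signal falls and fitted half-maximal concentration is at most ten times the sample's top valid dose; inconclusive means flat fit with 30 to 70% inhibition, or poor fit; inactive means change in the rising direction, plus the rest.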

Test system: LuxS (S-ribosylhomocysteine lyase), bacterial
Experiment: S-ribosylhomocysteine lyase activity inhibition – biochemical, dry powder, set 3, absorbance, dose response (AID 493167)
Settings: purified Co-LuxS, SRH turnover, DTNB absorbance 412 nm; series mostly up to 35 µM; activity change, negative = inhibition: at the top concentration

Activity change, negative = inhibition, inactive:
C[C@@H]1CN([C@H](C)CO)C(=O)c2ccccc2-c2ccccc2CO[C@@H]1CN(C)Cc1ccc(Oc2ccccc2)cc1 -3.21%
Cc1noc(C)c1S(=O)(=O)Nc1ccc2c(c1)C(=O)N([C@@H](C)CO)C[C@@H](C)[C@@H](CN(C)Cc1ccc(Oc3ccccc3)cc1)O2 -0.706%
O=S(=O)(Nc1ccccn1)c1ccccc1 -1.86%
O=S(=O)(Nc1cccnc1)c1ccc(Oc2ccccc2)cc1 -4.43%
